Test results: PubChem BioAssay (EPA / NIEHS)
Where “and” joins values, the source holds several entries; their conditions need not be identical. Equal entries are not always repeated. Inconclusive results are not listed. A structure can be active in one record and inactive in another. Calls of active or inactive are those of the source. How the source made its calls: active means hit-call score of the fitted dose curve at least 0.9, where 1 is the maximum; inconclusive means response in the unintended direction; inactive means score below 0.9.

Experiments:
[1] = ATG_M_06_XSP2: Attagene TRANS-FACTORIAL Multi-Species (XSP2) HepG2 Assay for M06 Transcription Factor (Internal Marker) (AID 2283811);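 further: internal background marker reporter mRNA measured by RT-PCR and capillary electrophoresis; hits are increases in signal above the DMSO baseline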
Method in brief: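 Cells of the human liver line HepG2 carried transfected reporter transcription units and were treated for 24 h. Induced reporter transcripts were detected by fluorescence after RT-PCR and capillary electrophoresis, with activity fitted in the gain direction against DMSO.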

[2] = system: turtle Estrogen Receptor (ERa), gene 101933533; assay: ATG_trERa_XSP2: Attagene TRANS-FACTORIAL Multi-Species (XSP2) HepG2 Assay for turtle Estrogen Receptor (ERa) (AID 2283812);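 further: actives raise reporter signal above DMSO so AC50 reflects agonist activity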
Method in brief: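 Readout is reporter mRNA quantified by RT-PCR with capillary electrophoresis after 24 h compound exposure, increase relative to DMSO. Uses transiently transfected human HepG2 liver cells carrying a chimeric turtle ERa-Gal4 receptor driving GAL4-UAS reporters.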

[3] = target: Estrogen receptor beta (Homo sapiens) (UniProt Q92731); assay: ATG_hERb_XSP2: Attagene TRANS-FACTORIAL Multi-Species (XSP2) HepG2 Assay for human Estrogen Receptor (ERb) (AID 2283813);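 further: actives raise reporter mRNA above DMSO so AC50 reflects agonist induction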
Sequence of Estrogen receptor beta (Homo sapiens) (Q92731 whole entry, looked up): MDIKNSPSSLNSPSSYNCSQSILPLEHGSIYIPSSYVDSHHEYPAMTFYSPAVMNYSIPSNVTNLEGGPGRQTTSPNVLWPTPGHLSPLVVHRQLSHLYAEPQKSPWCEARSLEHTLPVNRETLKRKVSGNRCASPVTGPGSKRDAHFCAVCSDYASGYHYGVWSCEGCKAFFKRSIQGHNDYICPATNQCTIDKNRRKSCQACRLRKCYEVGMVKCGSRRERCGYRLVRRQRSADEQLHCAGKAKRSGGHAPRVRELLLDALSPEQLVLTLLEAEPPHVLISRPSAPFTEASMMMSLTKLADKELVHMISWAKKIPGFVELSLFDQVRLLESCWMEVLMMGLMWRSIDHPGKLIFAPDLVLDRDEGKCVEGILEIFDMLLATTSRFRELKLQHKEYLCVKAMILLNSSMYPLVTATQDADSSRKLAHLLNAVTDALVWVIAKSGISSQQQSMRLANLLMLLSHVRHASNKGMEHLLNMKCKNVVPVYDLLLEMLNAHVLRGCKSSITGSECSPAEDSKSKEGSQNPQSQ
Protocol: ATG_XSP2_multi-species_TRANS is a cell-based, multiplexed assay created by modifying the existing Attagene TRANS-FACTORIAL system to include a panel of nuclear receptors from some or all the following species: human (Homo sapiens), mouse (Mus musculus), frog (Xenopus laevis), zebrafish (Danio rerio), chicken (Gallus gallus), and turtle (Chrysemys picta). The ECOTOX-FACTORIAL format uses HepG2, a human liver cell line, with measurements taken at 24 hours after chemical dosing in a 24-well plate. Xsp2 included 3 nM 6-alpha-fluorotestosterone and 1.5 nM norgestrel to stimulate the androgen receptor.ATG_hERb_XSP2 is one of 29 assay components measured or calculated from the ATG_XSP2_multi-species_TRANS assay. It is designed to make measurements of mRNA induction, a form of inducible reporter, as detected with fluorescence intensity signals by Reverse transcription polymerase chain reaction (RT-PCR) and Capillary electrophoresis technology.The assay endpoint ATG_hERb_XSP2 was analyzed in the positive analysis fitting direction relative to DMSO as the negative control and baseline of activity. […] Furthermore, this assay endpoint can be referred to as a primary readout, because this assay has produced multiple assay endpoints where this one serves a reporter gene function. […]
Human liver HepG2 cells are transiently transfected with multiple reporter transcription units (MRTUs) in 6-well plates using FuGene 6 reagent (Roche; 3 ml FuGene/1 mg DNA). […] A major difference between the CIS and TRANS system is that in CIS activities of endogenous TFs are measured, whereas the TRANS assay evaluates changes in activities of exogenous, chimeric NR-Gal4 proteins. […] The fragments were purified using Qiaquick PCR columns (Qiagen), analyzed on an ABI 3130xL genetic analyzer (Applied Biosystems) with peak positions identified by using a set of X-rhodamine (ROX)-labeled MapMarker1000 molecular weight standards (BioVentures). […]

[4] = target: zebrafish Estrogen Receptor (ER1), esr1 (gene 259252) (UniProt P57717); assay: ATG_zfER1_XSP2: Attagene TRANS-FACTORIAL Multi-Species (XSP2) HepG2 Assay for zebrafish Estrogen Receptor (ER1) (AID 2283816)
Sequence of zebrafish Estrogen Receptor (ER1), esr1 (gene 259252) (P57717 whole entry, looked up): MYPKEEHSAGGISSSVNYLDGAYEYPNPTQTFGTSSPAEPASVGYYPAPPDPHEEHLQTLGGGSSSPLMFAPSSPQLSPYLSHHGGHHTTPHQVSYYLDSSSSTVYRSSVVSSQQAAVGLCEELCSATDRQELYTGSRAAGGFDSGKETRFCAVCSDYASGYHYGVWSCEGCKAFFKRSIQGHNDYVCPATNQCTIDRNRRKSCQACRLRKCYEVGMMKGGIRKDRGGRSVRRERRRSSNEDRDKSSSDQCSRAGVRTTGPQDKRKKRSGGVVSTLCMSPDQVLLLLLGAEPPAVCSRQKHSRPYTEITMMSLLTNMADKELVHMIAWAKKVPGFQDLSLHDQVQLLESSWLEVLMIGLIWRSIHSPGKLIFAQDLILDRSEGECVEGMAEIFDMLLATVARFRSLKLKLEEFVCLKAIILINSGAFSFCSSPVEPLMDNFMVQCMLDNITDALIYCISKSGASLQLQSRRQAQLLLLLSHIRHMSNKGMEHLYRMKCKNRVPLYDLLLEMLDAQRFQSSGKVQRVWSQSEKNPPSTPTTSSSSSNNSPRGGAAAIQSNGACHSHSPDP
Protocol: ATG_XSP2_multi-species_TRANS is a cell-based, multiplexed assay created by modifying the existing Attagene TRANS-FACTORIAL system to include a panel of nuclear receptors from some or all the following species: human (Homo sapiens), mouse (Mus musculus), frog (Xenopus laevis), zebrafish (Danio rerio), chicken (Gallus gallus), and turtle (Chrysemys picta). The ECOTOX-FACTORIAL format uses HepG2, a human liver cell line, with measurements taken at 24 hours after chemical dosing in a 24-well plate. Xsp2 included 3 nM 6-alpha-fluorotestosterone and 1.5 nM norgestrel to stimulate the androgen receptor.ATG_zfER1_XSP2 is one of 29 assay components measured or calculated from the ATG_XSP2_multi-species_TRANS assay. It is designed to make measurements of mRNA induction, a form of inducible reporter, as detected with fluorescence intensity signals by Reverse transcription polymerase chain reaction (RT-PCR) and Capillary electrophoresis technology.The assay endpoint ATG_zfER1_XSP2 was analyzed in the positive analysis fitting direction relative to DMSO as the negative control and baseline of activity. Using a type of inducible reporter, measures of mRNA for gain-of-signal activity can be used to understand the reporter gene at the transcription factor-level as they relate to the gene ER. Furthermore, this assay endpoint can be referred to as a primary readout, because this assay has produced multiple assay endpoints where this one serves a reporter gene function. To generalize the intended target to other relatable targets, this assay endpoint is annotated to the nuclear receptor intended target family, where the subfamily is steroidal.
Human liver HepG2 cells are transiently transfected with multiple reporter transcription units (MRTUs) in 6-well plates using FuGene 6 reagent (Roche; 3 ml FuGene/1 mg DNA). The MRTU constructs are regulated by a cis-regulating element (promoter). […] A major difference between the CIS and TRANS system is that in CIS activities of endogenous TFs are measured, whereas the TRANS assay evaluates changes in activities of exogenous, chimeric NR-Gal4 proteins. […] At the end of 24 hour incubation, total RNA was isolated using TriZol reagent (Invitrogen). The isolated RNA is then reverse-transcribed using oligo(dT) primer and Mo-MLV reverse transcriptase (Invitrogen) with DNAse I (Ambion) treatment for 30 min. […] The fragments were purified using Qiaquick PCR columns (Qiagen), analyzed on an ABI 3130xL genetic analyzer (Applied Biosystems) with peak positions identified by using a set of X-rhodamine (ROX)-labeled MapMarker1000 molecular weight standards (BioVentures). […]

[5] = target: GAL4 Transcription Factor (Internal Marker), GAL4 (gene 855828) (UniProt P04386); assay: ATG_GAL4_XSP2: Attagene TRANS-FACTORIAL Multi-Species (XSP2) HepG2 Assay for GAL4 Transcription Factor (Internal Marker) (AID 2283814);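 further: GAL4 reporter mRNA background control in MRTU transfected cells not a receptor target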
Sequence of GAL4 Transcription Factor (Internal Marker), GAL4 (gene 855828) (P04386 whole entry, looked up, the tested form may be a part): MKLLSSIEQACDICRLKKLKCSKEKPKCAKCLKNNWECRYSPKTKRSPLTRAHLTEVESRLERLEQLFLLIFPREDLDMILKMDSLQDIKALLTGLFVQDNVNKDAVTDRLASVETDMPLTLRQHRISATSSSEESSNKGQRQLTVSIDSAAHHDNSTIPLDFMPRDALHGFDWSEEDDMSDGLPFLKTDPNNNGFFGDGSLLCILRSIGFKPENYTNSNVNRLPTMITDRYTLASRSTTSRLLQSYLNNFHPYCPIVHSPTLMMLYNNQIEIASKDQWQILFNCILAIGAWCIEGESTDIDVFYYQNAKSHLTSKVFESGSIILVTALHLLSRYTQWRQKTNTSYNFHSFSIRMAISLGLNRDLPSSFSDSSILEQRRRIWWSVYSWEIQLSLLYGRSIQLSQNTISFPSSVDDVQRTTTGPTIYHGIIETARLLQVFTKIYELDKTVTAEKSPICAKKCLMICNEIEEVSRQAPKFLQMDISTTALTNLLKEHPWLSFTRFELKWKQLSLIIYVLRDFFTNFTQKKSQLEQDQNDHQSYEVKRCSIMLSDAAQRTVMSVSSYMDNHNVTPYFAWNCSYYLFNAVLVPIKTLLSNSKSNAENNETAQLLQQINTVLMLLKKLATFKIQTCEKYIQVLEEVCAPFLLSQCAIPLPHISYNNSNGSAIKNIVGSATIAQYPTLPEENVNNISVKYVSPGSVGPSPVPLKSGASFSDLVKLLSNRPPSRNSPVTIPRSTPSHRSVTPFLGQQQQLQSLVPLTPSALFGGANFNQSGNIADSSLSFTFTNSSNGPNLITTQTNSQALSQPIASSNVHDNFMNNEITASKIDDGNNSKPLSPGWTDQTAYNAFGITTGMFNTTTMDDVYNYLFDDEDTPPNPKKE
Method in brief: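 Background-control readout: gain-of-signal fitted against DMSO. After 24 h exposure of transfected HepG2 (MRTU, GAL4-UAS reporters; 3 nM 6-alpha-fluorotestosterone, 1.5 nM norgestrel present), transcripts quantified by RT-PCR and capillary electrophoresis fluorescence.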

[6] = system: turtle Thyroid Hormone Receptor, alpha (TRa), gene 101949057; assay: ATG_trTRa_XSP1: Attagene TRANS-FACTORIAL Multi-Species (XSP1) HepG2 Assay for turtle Thyroid Hormone Receptor, alpha (TRa) (AID 2283806)
Method in brief: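 After 24 h chemical exposure, reporter transcripts were measured by RT-PCR with fluorescent primer extension, HpaI digestion and capillary electrophoresis. Cells were transiently transfected HepG2 expressing exogenous NR-Gal4 chimeras; medium contained 3 nM 6-alpha-fluorotestosterone; fitted upward relative to DMSO.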

[7] = target: zebrafish Thyroid Hormone Receptor alpha (TRa), thraa (gene 30670) (UniProt Q98867); assay: ATG_zfTRa_XSP1: Attagene TRANS-FACTORIAL Multi-Species (XSP1) HepG2 Assay for zebrafish Thyroid Hormone Receptor alpha (TRa) (AID 2283807)
Sequence of zebrafish Thyroid Hormone Receptor alpha (TRa), thraa (gene 30670) (Q98867 whole entry, looked up, the tested form may be a part): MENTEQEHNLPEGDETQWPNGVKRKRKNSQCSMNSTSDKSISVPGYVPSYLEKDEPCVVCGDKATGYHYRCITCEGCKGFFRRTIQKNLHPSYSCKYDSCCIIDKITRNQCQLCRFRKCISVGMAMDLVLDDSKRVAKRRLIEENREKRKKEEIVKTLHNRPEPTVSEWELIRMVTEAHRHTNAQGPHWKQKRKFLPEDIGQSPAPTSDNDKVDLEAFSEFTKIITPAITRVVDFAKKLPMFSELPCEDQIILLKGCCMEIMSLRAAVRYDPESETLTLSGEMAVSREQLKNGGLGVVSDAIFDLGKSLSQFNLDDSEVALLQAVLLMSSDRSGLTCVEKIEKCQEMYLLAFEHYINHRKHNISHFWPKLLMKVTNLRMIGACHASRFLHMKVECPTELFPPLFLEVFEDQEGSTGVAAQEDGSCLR
Method in brief: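 Reporter transcripts driven by a chimeric zebrafish TRa–Gal4 protein were measured by RT-PCR with fluorescent labelling and capillary electrophoresis. These came from transiently transfected HepG2 cells after 24 h chemical exposure, with 3 nM 6-alpha-fluorotestosterone added; baseline was DMSO.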

[8] = target: human Thyroid hormone Receptor beta (TRb), THRB (gene 7068) (UniProt P10828); assay: ATG_hTRb_XSP1: Attagene TRANS-FACTORIAL Multi-Species (XSP1) HepG2 Assay for human Thyroid hormone Receptor beta (TRb) (AID 2283808)
Sequence of human Thyroid hormone Receptor beta (TRb), THRB (gene 7068) (P10828 whole entry, looked up, the tested form may be a part): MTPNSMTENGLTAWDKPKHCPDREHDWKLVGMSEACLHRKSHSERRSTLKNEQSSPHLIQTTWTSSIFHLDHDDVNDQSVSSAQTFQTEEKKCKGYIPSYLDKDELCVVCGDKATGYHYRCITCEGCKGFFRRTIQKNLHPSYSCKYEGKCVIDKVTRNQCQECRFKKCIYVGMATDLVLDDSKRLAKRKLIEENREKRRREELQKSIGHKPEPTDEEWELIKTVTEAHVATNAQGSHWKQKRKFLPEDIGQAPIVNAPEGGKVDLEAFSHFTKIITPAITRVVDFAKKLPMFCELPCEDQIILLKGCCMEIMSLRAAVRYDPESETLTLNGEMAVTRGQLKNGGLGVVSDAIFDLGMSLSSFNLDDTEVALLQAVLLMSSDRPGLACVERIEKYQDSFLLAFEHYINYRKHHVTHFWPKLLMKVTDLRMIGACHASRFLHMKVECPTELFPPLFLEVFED
Method in brief: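 Readout is reporter mRNA induction measured by RT-PCR, fluorescent labelling and capillary electrophoresis, fitted upward relative to DMSO. Transiently transfected human HepG2 cells expressing NR-Gal4 chimeras were dosed for 24 h, medium containing 3 nM 6-alpha-fluorotestosterone.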

[9] = target: zebrafish Thyroid Hormone Receptor beta (TRb), thrb (gene 30607) (UniProt Q9PVE4); assay: ATG_zfTRb_XSP1: Attagene TRANS-FACTORIAL Multi-Species (XSP1) HepG2 Assay for zebrafish Thyroid Hormone Receptor beta (TRb) (AID 2283809)
Sequence of zebrafish Thyroid Hormone Receptor beta (TRb), thrb (gene 30607) (Q9PVE4 whole entry, looked up): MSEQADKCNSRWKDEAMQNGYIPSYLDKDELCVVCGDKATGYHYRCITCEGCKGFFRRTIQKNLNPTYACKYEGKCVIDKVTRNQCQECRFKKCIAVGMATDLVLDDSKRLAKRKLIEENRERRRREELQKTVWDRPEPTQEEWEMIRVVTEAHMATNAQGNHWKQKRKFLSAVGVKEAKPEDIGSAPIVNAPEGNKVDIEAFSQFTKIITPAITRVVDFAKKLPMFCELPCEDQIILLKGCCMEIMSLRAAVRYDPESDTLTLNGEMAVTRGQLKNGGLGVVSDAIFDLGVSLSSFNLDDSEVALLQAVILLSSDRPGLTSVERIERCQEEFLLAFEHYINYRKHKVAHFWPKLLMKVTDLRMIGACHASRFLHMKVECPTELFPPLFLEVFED
Protocol: ATG_XSP1_multi-species_TRANS is a cell-based, multiplexed assay created by modifying the existing Attagene TRANS-FACTORIAL system to include a panel of nuclear receptors from some or all the following species: human (Homo sapiens), mouse (Mus musculus), frog (Xenopus laevis), zebrafish (Danio rerio), chicken (Gallus gallus), and turtle (Chrysemys picta). The ECOTOX-FACTORIAL format uses HepG2, a human liver cell line, with measurements taken at 24 hours after chemical dosing in a 24-well plate. Xsp1 included 3 nM 6-alpha-fluorotestosterone to partially stimulate the androgen receptor.ATG_zfTRb_XSP1 is one of 29 assay components measured or calculated from the ATG_XSP1_multi-species_TRANS assay. It is designed to make measurements of mRNA induction, a form of inducible reporter, as detected with fluorescence intensity signals by Reverse transcription polymerase chain reaction (RT-PCR) and Capillary electrophoresis technology.The assay endpoint ATG_zfTRb_XSP1 was analyzed in the positive analysis fitting direction relative to DMSO as the negative control and baseline of activity. […] Furthermore, this assay endpoint can be referred to as a primary readout, because this assay has produced multiple assay endpoints where this one serves a reporter gene function. […]

[10] = ATG_XTT_Cytotoxicity_XSP1: Cytotoxicity Assessment in the Attagene TRANS-FACTORIAL Multi-Species (XSP1) HepG2 Assay (AID 2283810)
Method in brief: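 XTT viability readout taken at 24 hours post-dosing in HepG2 liver cells co-treated with 3 nM 6-alpha-fluorotestosterone. Signal loss relative to DMSO controls reflects cytotoxicity.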

Cc1c(C)c2c(c(C)c1O)CCC(C)(COc1ccc(CC3SC(=O)NC3=O)cc1)O2 (centres undefined)
outcome [1]: inactive
outcome [2]: inactive
outcome [3]: inactive
outcome [4]: inactive

CC(=O)[C@@]1(O)CC[C@H]2[C@@H]3CCC4=CC(=O)CC[C@]4(C)[C@H]3CC[C@@]21C
AC50 [2]: 37.4 µM (active) and 11.9 µM (active)
AC50 [3]: 100000 nM (active)
outcome [3]: inactive
outcome [5]: inactive
outcome [4]: inactive

CC(=O)O[C@]1(C(C)=O)CC[C@H]2[C@@H]3C=C(Cl)C4=CC(=O)[C@@H]5C[C@@H]5[C@]4(C)[C@H]3CC[C@@]21C
outcome [6]: inactive
outcome [7]: inactive
outcome [8]: inactive
outcome [9]: inactive
outcome [10]: inactive
outcome [1]: inactive
outcome [4]: inactive

CCN(CC)CCOc1ccc(C(=C(Cl)c2ccccc2)c2ccccc2)cc1
AC50 [6]: 1130 nM (active)
AC50 [7]: 2960 nM (active)
AC50 [8]: 2020 nM (active)
AC50 [9]: 1570 nM (active)
AC50 [10]: 31400 nM (active)
outcome [1]: inactive
outcome [5]: inactive
outcome [4]: inactive
